From PubChem BioAssay AID504621 (Broad Institute, 2011)
Out of some 310,000 compounds screened, about 970 (0.31%) were called active. The sample as a whole holds a higher share of actives than the screen did. A number with no mark means an inactive call.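 How the source made its calls: active means every replicate shows inhibition above about 80%, whatever the replicate mean (limit read from the data); inconclusive means mean inhibition reaches the set limit but some replicate falls short; inactive means the rest.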

experiment: growth inhibition of PfHsp90-expressing yeast, primary screen, antimalarial PfHsp90 inhibitor project, S. cerevisiae, BacTiter-Glo luminescence, single point, set 2 (AID 504621); settings: BacTiter-Glo ATP, 48 h, at 9.4 µM, hits give high values;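 further: yeast relying on Plasmodium falciparum Hsp90 in place of its own; 0% = DMSO neutral controls and 100% = 20 µM radicicol positive controls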

| SMILES | inhibition |
| --- | --- |
| O=C(c1ccccc1)C(O)(CN1CCCCC1)c1ccccc1 (centres undefined) | 8.04% |
| CCC(=O)OC(Cc1ccccc1)(c1ccccc1)C(C)CN(C)C (centres undefined) | 34.8% |
| CCOC(=O)C1(c2ccccc2)CCN(CC(O)c2ccc(NC(C)=O)cc2)CC1 (centres undefined) | -7.12% |
| CC(CC(C#N)(c1ccccc1)c1ccccc1)N1CCCCC1 (centres undefined) | 13.9% |
| CN(C)CC1Oc2ccccc2OC1(O)c1ccccc1 (centres undefined) | 102% (active) |
| CC12CCC3C(CCC4CC(=O)CCC43C)C1CC(=NO)C2=O (centres undefined) | -28.6% |
| CC1C(=O)OC2CCN3CC=C(COC(=O)C(C)(O)C1(C)O)C23 (centres undefined) | 11.4% |
| CC12CCC(O)CC1CCC1C2CCC2(C)C(C(=O)CC(O)C(F)(F)F)CCC12 (centres undefined) | -14.7% |
| CCCCCCCCCCCCn1ccc(=N)cc1 | 93.6% (active) |
| COC1C(O)C(C)OC(OC2CCC3(C=O)C(CCC4C3CCC3(C)C(C5=CC(=O)OC5)CCC43O)C2)C1O (centres undefined) | -24.6% |
| CC1CC=CCC12C(=O)NC(=S)NC2=O (centres undefined) | 3.23% |
| CC(=O)OC1C2(CC3N4C(=O)C5(CO)SSC4(CC31O)C(=O)N5C)OC(C)C(C)(C)C2=O (centres undefined) | 11.7% |
| CCC(C)(O)C(=O)OC1C(=O)OC2CC3C(C)=CC(=O)C(O)C3(C)C3C4(O)OCC23C1C(C)C4O (centres undefined) | -25.9% |
| CC(=O)C1(O)CCC2C3CCC4=C(Cl)C(=O)CCC4(C)C3CCC21C (centres undefined) | 7.87% |
